Unmarked numbers belong to inactive results. The rule behind the calls is not given here.

The experiment can be described thus: blockers of DNA damage checkpoint Chk1 activation – imaging, HeLa, hydroxyurea, phospho-Chk1 antibody, percent positive cells, primary screen (AID 1186). The conditions noted are these: hydroxyurea-induced phospho-Chk1 immunofluorescence imaging, higher = more signal.
As to `C=C(C(=O)CC[C@@H](OC(=O)c1ccccc1-c1ccccc1C(=O)O)c1ccc(OCCO)cc1)C(C)C`, the z-score was 0.468.

On to `O=C(c1ccccc1)N1Cc2ccccc2C[C@@]2(N=C(c3ccc(OCCCO)cc3)O[C@H]2c2ccccc2)C1=O`, for which the z-score was -0.0769.

Regarding `CC(C)C[C@@H]1NC(=O)[C@@H]2C[C@H](C(=O)NCCCCCNC(=O)CS)[C@H](c3ccc(O)cc3)N2C1=O`, the z-score was 0.581.

In the case of `COC(=O)c1ccc(OC)c(/C=C\CC(OC(=O)c2ccncc2)c2ccccc2)c1` (stereo unspecified), the z-score was -0.843.

Take `COC(=O)C(CC#Cc1ccc2c(c1)[C@]1(C(=O)N2)[C@H](C(N)=O)[C@H]2C(=O)O[C@H](c3ccccc3)[C@H](c3ccccc3)N2[C@@H]1c1ccccc1OCCO)C(=O)OC`: the z-score is -0.49.

On to `C=CCNC(=O)[C@H]1[C@@H]2C(=O)O[C@@H](c3ccccc3)[C@@H](c3ccccc3)N2[C@@H](c2ccc(O)cc2)[C@]12C(=O)Nc1ccc(C#CCC(C(=O)OC)C(=O)OC)cc12`, for which the z-score is 0.0976.

Consider `C#CCN(C(=O)OC(C)(C)C)[C@H](CO)c1ccccc1`, for which the z-score was -0.306.

With `COCCCNC(=O)[C@@]1(Cc2ccccc2I)c2ccccc2C(=O)N(C2CCCCC2)[C@H]1c1ccc(CO)cc1`, the z-score is -0.0463.

For `COC(=O)[C@@]1(Cc2ccc(F)cc2)[C@H]2c3cc(C(=O)N4CCCC4)n(CCSCCO)c3C[C@H]2CN1C(=O)c1ccccc1`, the z-score was 0.685.

On to `COC(=O)[C@]1(Cc2ccccc2N=[N+]=[N-])N=C(c2ccc(OCCCO)cc2)O[C@@H]1c1ccccc1CN=[N+]=[N-]`, for which the z-score was -0.446.

For `COc1cccc(C)c1NC(=O)O[C@H]1[C@H](OC(=O)Nc2ccccc2)[C@@H](OC(=O)Nc2ccccc2)[C@@H](OC)O[C@@H]1CO`, the z-score was -0.515.

Consider `[N-]=[N+]=NCc1ccccc1C[C@@]1(C(=O)NCCN2CCOCC2)N=C(c2ccc(OCCCO)cc2)O[C@@H]1c1ccccc1`, for which the z-score was 0.174.

`C=CC[C@H](O)c1ccc(O)c(F)c1`: the z-score is -0.316.

For the compound `Cc1ccc(S(=O)(=O)N2[C@@H](c3ccccc3)C(C(=O)O)=CC[C@H]2c2ccc(F)cc2)cc1`, the z-score is 0.388.

Consider `C=CCNC(=O)[C@H]1[C@@H]2C(=O)O[C@@H](c3ccccc3)[C@@H](c3ccccc3)N2[C@@H](c2ccc(O)cc2)[C@]12C(=O)N(C(=O)OCCOC)c1ccc(C#Cc3ccc(OC)cc3)cc12`, for which the z-score was 0.0708.

Regarding `CC(C)(C)OC(=O)CC[C@]1(C(=O)N2CCOCC2)COC(c2ccc(OCCCO)cc2)=N1`, the z-score is -0.16.

On to `C=CCNC(=O)[C@@H]1[C@H]2C(=O)O[C@H](c3ccccc3)[C@H](c3ccccc3)N2[C@H](c2ccc(O)cc2)[C@@]12C(=O)Nc1ccc(C#CC3=CCCCC3)cc12`, for which the z-score is 0.0206.

Take `CCOC(=O)C[C@H]1[C@H](OC(=O)Cc2ccc3c(c2)OCO3)[C@@H](NC(=O)CC(C)C)c2cc(OCCCO)ccc2N1C(=O)c1ccc2ccccc2n1`: the z-score is -0.0615.

On to `COc1cc2c(cc1OC)CN(C(=O)[C@@H]1[C@H]3C(=O)O[C@H](c4ccccc4)[C@H](c4ccccc4)N3[C@H](c3ccc(O)cc3)[C@@]13C(=O)Nc1ccc(C#CC4=CCCCC4)cc13)CC2`, for which the z-score was 0.0655.

Turning to `CCOC(=O)C1=CCC(c2ccncc2)N(S(=O)(=O)c2ccc(C)cc2)C1` (stereo unspecified), the z-score is 0.0325.

In the case of `C=CCC(OC(C)=O)[C@@H]1[C@@H](N(Cc2cccc3ccccc23)C(=O)c2ccc(C)cc2)c2cc(OCCCO)ccc2N1C(=O)Cc1ccc2ccccc2c1` (stereo partly specified), the z-score is -0.648.

`COc1ccc(NN2C(C(O)c3ccc(F)cc3)C=CC3C(=O)N(C4CCCCC4)C(=O)C32)cc1` (stereo unspecified): the z-score is 0.472.

Consider `CCCCCN1CC=CC23O[C@@H]4/C=C\CCCOC(=O)C4[C@H]2C(=O)N(CCO)[C@@H]3C1=O` (stereo partly specified), for which the z-score was 0.169.

On to `O=C1NC(=O)C2C1C=CC(C(O)c1ccc(F)cc1)N2Nc1ccc(Cl)cc1Cl` (stereo unspecified), for which the z-score was -0.142.

Take `COC(=O)[C@@]1(Cc2ccc(F)cc2)[C@H]2c3cc(C(=O)N4CCCC4)n(Cc4ccc(C(F)(F)F)nc4)c3C[C@H]2CN1C(=O)c1ccccc1`: the z-score was 0.278.

As to `CC[C@@H](O[Si](C#C[Si](C(C)C)(C(C)C)C(C)C)(C(C)C)C(C)C)c1cn([C@H](CO)Cc2ccccc2)nn1`, the z-score is -0.058.

Values taken from PubChem BioAssay.
